Inconclusive results are not listed. Unmarked numbers belong to inactive results. The source made the active and inactive calls. Calls follow the shape of the dose curve; as a rule, active = well fitted cell-killing curve with a large enough effect in the repeat runs; inconclusive = weak or mixed curves; inactive = flat fitted curve, though single readings scatter.
Assay: qHTS RealTime-Glo MT Cell Viability Assay in HepG2 cells - 24 hour (AID 1224867); also: nearly all actives have a fitted effect of over 50% in size
Settings: RealTime-Glo luminescence; series mostly up to 76.8 µM; activity change, negative = cytotoxicity: at the top concentration
Text: U.S. Tox21 Program National Center for Advancing Translational Sciences [NCATS] NIH Chemical Genomics Center [NCGC] U.S. Environmental Protection Agency [EPA] National Institutes of Environmental Health Sciences [NIEHS] National Toxicology Program [NTP] U.S. Food and Drug Administration [FDA] Tox21 Assay Overview: Measure of cell viability is critical in the cell-base assay. Analysis of cell viability is necessary for the characterization of cell responses to cytotoxic drugs and environmental stress. A RealTime-Glo MT Cell Viability Assay to monitor cell viability in real time of continues cell culture during 40 hours of compound treatment was used to screen Tox21 10K library compounds in HepG2 cells. The RealTime-Glo MT Cell Viability Assay is a nonlytic, homogeneous, bioluminescent method to measure cell viability in real time using a simple, plate-based method. The assay involves adding NanoLuc luciferase and a cell-permeant prosubstrate to cells in culture. Viable cells reduce the proprietary prosubstrate to generate a substrate for NanoLuc luciferase. This substrate diffuses from cells into the surrounding culture medium, where it is rapidly used by the NanoLuc Enzyme to produce a luminescent signal. The signal correlates with the number of viable cells, making the assay well suited for cytotoxicity studies.
Tox21 Assay Protocol Summary: The mixture of HepG2 cell suspension and reagents were dispensed at 600cells/6 ul/well in 1536-well tissue culture treated black solid bottom plates using a Multidrop dispenser. After the assay plates were incubated at a 37 C/5% CO2 incubator for 5 hours, 23 nL of compounds dissolved in DMSO, positive and negative controls was transferred to the assay plate by a pintool work station. The plates were incubated at 37 C for 40 hours. The luminescence intensity were measured at 0h, 8h, 16h, 24h, 32h and 40h time points using ViewLux plate reader during compound treatment.
In the case of `CCNc1nc(NC(C)(C)C)nc(OC)n1`, the “activity change, negative = cytotoxicity” value is reported as -0.518%. In the case of `C/C(=N\[Si](C)(C)C)O[Si](C)(C)C`, the “activity change, negative = cytotoxicity” value is reported as 2.63%. In the case of `[Cl][Eu]([Cl])[Cl]`, the “activity change, negative = cytotoxicity” value is reported as -22.7%. With `Cc1cc(F)ccc1-c1cc(N2CC[C@@H](O)[C@H]2CO)ncc1N(C)C(=O)C(C)(C)c1cc(C(F)(F)F)cc(C(F)(F)F)c1` the Potency was 38.3 µM (active). With `CC/C=C\C/C=C\C/C=C\CCCCCCCC(=O)OC` the “activity change, negative = cytotoxicity” value was 0.301%. For `CC(C)c1ccc2sc3ccccc3c(=O)c2c1`, the “activity change, negative = cytotoxicity” value was -18%. For `Oc1ccc2c(c1)CCC2`, the “activity change, negative = cytotoxicity” value was 2.63%. For `c1ccc2occc2c1`, the “activity change, negative = cytotoxicity” value was 1.53%. For `NC(=O)c1ccccc1Cl`, the “activity change, negative = cytotoxicity” value was -0.401%. In the case of `O=S(=O)(c1ccc(OCc2ccccc2)cc1)c1ccccc1O`, the “activity change, negative = cytotoxicity” value is reported as -17.2%. For `O=C(Nc1ccc([N+](=O)[O-])cc1)Nc1ccc([N+](=O)[O-])cc1` (tested in a mixture with another compound), the “activity change, negative = cytotoxicity” value was -12.4% [at 35.3 µM]. In the case of `CO[Si](OC)(c1ccccc1)c1ccccc1`, the “activity change, negative = cytotoxicity” value is reported as -11%. With `C=C(C)C1CCC(C)CC1O` (stereo not given) the “activity change, negative = cytotoxicity” value was 0.188%. For `NCc1cccc(C2CCN(C(=O)c3ccc(C#Cc4ccccc4F)o3)CC2)c1`, the Potency was 54.9 µM (active). In the case of `CN1CCN(c2ccccc2/C=C2\SCCN(c3ccc(Cl)c(Cl)c3)C2=O)CC1`, the Potency is reported as 38.9 µM (active). With `O[Si](c1ccccc1)(c1ccccc1)c1ccccc1` the “activity change, negative = cytotoxicity” value was -15.7%. For `CC/C(=C(/c1ccc(O)cc1)c1ccc(OCCN(C)C)cc1)c1ccccc1`, the Potency was 18.2 µM (active). For `COc1cc([C@@H]2c3cc4c(cc3[C@@H](O[C@@H]3O[C@@H]5CO[C@@H](C)O[C@H]5[C@H](O)[C@H]3O)[C@H]3COC(=O)[C@H]23)OCO4)cc(OC)c1O`, the “activity change, negative = cytotoxicity” value was -20.7%. In the case of `C=Cc1ccc(O)c(OC)c1`, the “activity change, negative = cytotoxicity” value is reported as 0.492%. For `CC(Cc1ccc(O)c(O)c1)C(C)Cc1ccc(O)c(O)c1` (stereo not given), the Potency was 43.6 µM (active). With `CC1=C(/C=C/C(C)=C/C=C/C(C)=C\C(=O)O)C(C)(C)CCC1` the “activity change, negative = cytotoxicity” value was -6.74%. For `C=C(C)CCO`, the “activity change, negative = cytotoxicity” value was -0.887%. In the case of `Nc1ccc(F)c([N+](=O)[O-])c1`, the “activity change, negative = cytotoxicity” value is reported as 0.189%. For `Nc1ccc(Oc2cccc(Oc3ccc(N)cc3)c2)cc1`, the “activity change, negative = cytotoxicity” value was -3.72%. For `C=CC(=O)OCC(Br)CBr` (stereo not given), the “activity change, negative = cytotoxicity” value was 2.13%. For `Nc1cc([N+](=O)[O-])ccc1Cl`, the “activity change, negative = cytotoxicity” value was 2.45%. For `COc1c(Br)cc(Br)c(C)c1Br`, the “activity change, negative = cytotoxicity” value was -11.8%. With `CCN(CC)c1ccc(C=O)c(O)c1` the “activity change, negative = cytotoxicity” value was 0.733%. For `SC1CCCCC1`, the “activity change, negative = cytotoxicity” value was -1.08%. With `CCSCC` the “activity change, negative = cytotoxicity” value was 0.453%. In the case of `Nc1cc([N+](=O)[O-])cc(Cl)c1O`, the “activity change, negative = cytotoxicity” value is reported as -4.69%. With `Cc1c[nH]c(=O)[nH]c1=O` the “activity change, negative = cytotoxicity” value was 1.63%. In the case of `C/C(=C\c1ccc(C(=O)O)cc1)c1ccc2c(c1)C(C)(C)CCC2(C)C`, the “activity change, negative = cytotoxicity” value is reported as 3.45% [at 35.3 µM]. With `Oc1ccc(Cl)cc1C1CCCC1` the “activity change, negative = cytotoxicity” value was -18.8%. With `CCCCCCCCCCCCCCCCC(C(=O)O)C(O)(CC(=O)O)C(=O)O` (stereo not given) the “activity change, negative = cytotoxicity” value was -7.67% [at 35.3 µM]. In the case of `c1ccc2c(c1)-c1ccc3ccc4cccc5cc-2c1c3c45`, the “activity change, negative = cytotoxicity” value is reported as -2.08% [at 35.3 µM]. In the case of `CC(C)(C)C1=CC(=O)C(C(C)(C)C)=CC1=O`, the “activity change, negative = cytotoxicity” value is reported as 1.62% [at 35.3 µM]. With `CCN(CC)c1ccc2c(c1)Oc1cc(N(CC)CC)ccc1C21OC(=O)c2ccccc21` the “activity change, negative = cytotoxicity” value was -19.2% [at 35.3 µM]. For `CCN(CCC#N)c1ccc(N=Nc2ccc([N+](=O)[O-])cc2)cc1`, the “activity change, negative = cytotoxicity” value was 0.848%. With `c1ccc2cc3c4ccccc4c4ccccc4c3cc2c1` the “activity change, negative = cytotoxicity” value was -6.95%.
% is scaled to controls: 0 for no effect and ±100 for the full control effect; potency is read from the fitted curve at half-maximal effect.
